# Measured values published in PubChem BioAssay AID1865 (National Center for Advancing Translational Sciences (NCATS), 2009).
# About 540 (0.19%) of roughly 280,000 compounds were called active. Entries that show only a call come without a potency. Another 2% or so got no clear call; they are omitted. This is one part of a sample in which actives are shown more often than they occur. Calls come from the whole dose curve; as a rule, active = well fitted activation curve with a large enough effect; inconclusive = small, poorly fitted or top-dose-only effect; inactive = flat fitted curve, though single readings scatter.
# Test: Quantitative High-Throughput Screen for Regulators of Epigenetic Control; note: nearly all actives have a fitted effect of over 60% in size
# Settings: murine LDR cells, GFP reporter derepression, 30 h; series mostly up to 53.9 µM
# From the text: NIH Molecular Libraries Screening Centers Network [MLPCN] NIH Chemical Genomics Center [NCGC] MLSCN Grant: 1 X01 MH079860-01 Assay Provider: Elisabeth D. Martinez, University of Texas SW Medical Center NCGC Assay Overview: The Locus Derepression (LDR) assay detects the derepression or induction of a GFP reporter that is stably integrated in a genomic region of murine cells that is presumably silenced. Transcription of the GFP reporter is controlled by a CMV promoter, which normally is constitutively active. However, this cell line, termed LDR, was selected for lack of constitutive production of GFP. GFP production can be induced by incubating the cells with histone deacetylase or DNA methyltransferase inhibitors (Martinez et al., 2006). Compounds that derepress or induce this reporter locus are identified by enumerating GFP positive cells using a laser-scanning microplate cytometer (Auld et al., 2006). This assay was screened against the MLSMR earlier (AID 597; (Johnson et al., 2008) and has been rescreened here against the expanded collection.
# NCGC Assay Protocol Summary: Three hundred LDR cells in 5 uL per well were dispensed into black, clear-bottom 1536-well plates. Twenty-three nL compound was transferred to the assay plate and cells were incubated 30 hours at 37 C. Medium was removed, cells were washed two times with PBS, and GFP-positive cells were enumerated as fluorescent objects between the sizes of 20 to 120 um width and depth using an Acumen Explorer. References Auld, DS, Johnson, RL, Zhang, YQ, Veith, H, Jadhav, A, Yasgar, A, Simeonov, A, Zheng, W, Martinez, ED, Westwick, JK, Austin, CP, Inglese, J (2006). Fluorescent protein-based cellular assays analyzed by laser-scanning microplate cytometry in 1536-well plate format. Methods Enzymol 414: 566-89. Johnson, RL, Huang, W, Jadhav, A, Austin, CP, Inglese, J, Martinez, ED (2008). A quantitative high-throughput screen identifies potential epigenetic modulators of gene expression. Anal Biochem 375: 237-48. Martinez, ED, Dull, AB, Beutler, JA, Hager, GL (2006). High-content fluorescence-based screening for epigenetic modulators. Methods Enzymol 414: 21-36.
# Potency is the fitted concentration of half-maximal effect.
row,SMILES,Potency
1,Cc1c(Cl)cccc1NC(=O)N1CCN(C(=O)c2nsc3ccccc23)CC1,inactive
2,Cc1ccc2nc(/C(C#N)=C\c3ccc(OC(=O)c4cccs4)cc3)[nH]c2c1,inactive
3,CS(=O)(=O)c1sc2nc(-c3ccccc3)cc(-c3ccccc3)c2c1N,inactive
4,O=C(NCc1ccc2c(c1)CCN2C(=O)c1ccccc1)c1ccccc1,inactive
5,CCOC(=O)C1CCCN(S(=O)(=O)c2cc(-c3cc(C)no3)ccc2OC)C1 (stereo not given),inactive
6,COc1ccc(-c2onc(C)c2C)cc1S(=O)(=O)NCCc1ccccc1,inactive
7,COc1ccc(C(=O)CSc2nc(C)cc(C)n2)cc1[N+](=O)[O-],inactive
8,Cc1cccc(N2CCN(c3c(CN4CCCC4)c(=O)oc4ccccc34)CC2)c1C,inactive
9,Cc1ccc2nc(/C(C#N)=C/c3ccccc3F)[nH]c2c1,inactive
10,COC(=O)c1scc(-c2ccc(C)cc2)c1S(=O)(=O)Nc1cc(Cl)c(OC)cc1OC,inactive
11,COc1cc(CN(C(=O)c2ccccc2Br)c2ccccn2)cc(OC)c1OC,inactive
12,COc1cc2[nH]c(=O)n(Cc3ccc(C(=O)NCc4ccc(C)cc4)cc3)c(=O)c2cc1OC,inactive
13,CCOCCCNC(=O)c1c(NC(=O)Cc2coc3c(C)c(C)ccc23)sc2c1CCC2,inactive
14,Cc1ccc(NC(=O)CSc2nc3ccccc3c3nc(CCn4cncc4C)nn23)cc1F,inactive
15,COc1ccc(Nc2ncc3c(n2)CCN(C(=O)OC(C)(C)C)C3)cc1,inactive
16,CCOC(=O)c1c(C)nc2c(c1C)c(=O)oc1ccccc12,inactive
17,Cc1c(CNC(C)c2ccccc2)c(C(=O)O)c(C)n1Cc1c(F)cccc1Cl (stereo not given),inactive
18,CCOC(=O)c1c(S(=O)(=O)NCC(=O)Nc2ccc(Cl)c(C(F)(F)F)c2)c(C)n(C)c1C,inactive
19,Cc1oc(C)c2c(=O)cc(-c3ccc4c(c3)OCO4)cc(OC(=O)c3ccc(Cl)cc3)c12,inactive
20,O=C(COc1ccc(Cl)cc1)N(Cc1ccco1)Cc1ccco1,inactive
21,COc1ccc(NC(=O)c2ccc3nc(CCc4ccccc4)oc3c2)c(OC)c1,inactive
22,Cn1cc(/C=C/c2nc3ccccc3c(=O)n2-c2cccc([N+](=O)[O-])c2)c2ccccc21,inactive
23,CCN1CCN(CCCNC(=O)c2cnn(-c3ccc(C)cc3C)c2C2CCN(C(=O)OC(C)(C)C)CC2)CC1,inactive
24,Cc1ccc(S(=O)(=O)c2nc(-c3ccco3)oc2SCC(=O)Nc2ccc(F)cc2)cc1,inactive

row,SMILES,Potency
1,COc1ccc(CCN2C(=O)c3oc4cc(C)cc(C)c4c(=O)c3C2c2ccccc2F)cc1OC (stereo not given),inactive
2,Cc1ccc2c(N)c(C(=O)c3ccccc3)sc2n1,inactive
3,Clc1cccc(N=C2NN=C(c3ccc4c(c3)OCCO4)CS2)c1,inactive
4,CCOC(=O)CC(=O)CSc1nc(-c2ccccc2)cc(-c2ccc(Cl)cc2)c1C#N,inactive
5,N#Cc1ccccc1Cn1cnc2nc3c(cc2c1=O)CCCC3,inactive
6,COc1ccccc1-c1nnc(C2CCN(C(=O)c3ccc(Cl)cc3)CC2)o1,inactive
7,COc1ccc(C(=O)N2CCC(c3nc4ccccc4o3)CC2)cc1,inactive
8,O=C1NCC(=O)N(Cc2ccccc2)/C1=C/c1ccccc1,inactive
9,Cc1cc2oc(C(=O)N(Cc3ccc(Cl)cc3)Cc3ccco3)c(C)c2cc1Cl,inactive
10,Cc1nn(C(C)C(=O)Nc2ccc(C(C)C)cc2)c(=O)c2c1sc1ccccc12 (stereo not given),inactive
11,CCCN(CCC)C(=O)Cn1c(=O)n(-c2ccc(Cl)cc2)c(=O)c2c3c(sc21)CCCCC3,inactive
12,CC(C)(C)c1ccc(C(=O)Nc2ccc3c(c2)CCCN3C(=O)c2cccs2)cc1,inactive
13,NNC(=O)c1oc2nc(-c3ccccc3)cc(-c3ccco3)c2c1N,inactive
14,Cc1ccccc1C(=O)Nc1sc2c(c1C(=O)N1CCC(C)CC1)CCCC2,inactive
15,O=C1CCCc2cc(S(=O)(=O)N3CCCC(C(=O)NCc4ccccc4)C3)ccc2N1 (stereo not given),inactive
16,COc1ccc(C2C(=O)N(C3CCCCCC3)CC(=O)N2CCc2ccc(Cl)cc2)cc1OC (stereo not given),inactive
17,Cc1ccc(-n2c3nc(=O)[nH]c(=O)c-3cc3c(Cl)cccc32)cc1,inactive
18,CC(=O)c1ccc(NC(c2ccc(F)cc2)c2nnc(-c3ccccc3)o2)cc1 (stereo not given),inactive
19,COc1ccc(CCn2cc3c(c2-c2ccc(Br)cc2)c(=O)n(C)c(=O)n3C)cc1OC,inactive
20,COc1ccc(OCc2cn3c(C)cc(C)nc3n2)cc1,inactive
21,CNC(=O)c1ccc(-c2nc(CN3CCc4ccccc43)c(C)o2)cc1,inactive
22,CCCCOc1ccc(CN2C(=O)C(=O)c3cc(Br)cc(C)c32)cc1OC,inactive
23,CCOC(=O)CC1C(=O)NCCN1c1nc2c(C)cccn2c(=O)c1/C=C1\SC(=S)N(C(C)CC)C1=O (stereo not given),7.08 µM (active)
24,Cc1ccc(SCC(=O)Nc2ccc3oc(-c4ccccc4F)nc3c2)cc1,inactive

row,SMILES,Potency
1,Cc1ccc(NC(=O)CN2c3ccccc3S(=O)(=O)c3ccccc32)cc1F,inactive
2,Cc1cccc(C(=O)Nc2ccc(S(=O)(=O)N3CCCCC3c3cccnc3)cc2)c1 (stereo not given),inactive
3,CCOC(=O)C(=CNc1cccc(C)n1)C(=O)OCC,inactive
4,COc1ccc(CC(=O)N2CC(=O)Nc3ccc(Br)cc3C2c2ccc(F)cc2)cc1OC (stereo not given),inactive
5,O=C(Cn1nc(Cc2cccnc2)c2ccccc2c1=O)N1CCN(c2ccccc2F)CC1,inactive
6,COc1ccccc1CN1CCC(CNC(=O)c2cnn(-c3ccccc3Cl)c2C2CCN(C(=O)OC(C)(C)C)CC2)CC1,inactive
7,COc1ccc(CCNc2ncnc3c2cnn3-c2ccc(C)cc2)cc1,inactive
8,CCCCCn1c(=O)[nH]c2cc(C(=O)Nc3ccc(F)cc3)ccc2c1=O,inactive
9,CCC(Sc1nc2n[nH]c(C)c2c(=N)n1-c1ccccc1Cl)C(=O)N(CC)CC (stereo not given),inactive
10,CCOC(=O)CNC(=O)c1cc2c(=O)n3cccc(C)c3nc2s1,inactive
11,CCOC(=O)c1c(C)oc2ccc(N(C(=O)c3ccncc3)S(=O)(=O)c3ccc(CC)cc3)cc12,inactive
12,CCOC(=O)c1ccc(NC(=O)CSc2nc3c([nH]c4ccccc43)c(=O)n2C)cc1,inactive
13,CCc1cc2c(cc(C(=O)OC)n2Cc2nc(-c3ccc(C)cc3)oc2C)s1,inactive
14,CC1(C)N=C(SCc2ccccc2Cl)c2ccccc2N1,inactive
15,CCCCNc1ccc(-c2nc(-c3ccncc3)no2)cc1[N+](=O)[O-],inactive
16,COc1ccc(C(C[N+](=O)[O-])n2nc(C)cc2C)cc1 (stereo not given),12.6 µM (active)
17,CC(C)(C)OC(=O)N1CCC(c2c(C(=O)N3CCN(c4cccc(Cl)c4)CC3)cnn2-c2cccc(Cl)c2)CC1,inactive
18,CCN1CCN(CCNC(=O)c2ccc(/C=C3/Sc4ccccc4N(Cc4cccc(C)c4)C3=O)cc2)CC1,inactive
19,COc1ccc(C(=O)Nc2cccc(C(=O)OCc3cc(=O)n4c5c(sc4n3)CCCC5)c2)cc1,inactive
20,CCOC(=O)CC1C(=O)NCCN1C(=O)COc1ccc(Br)cc1C (stereo not given),inactive
21,CCNS(=O)(=O)c1ccc(NC(=O)CSc2nc(-c3ccco3)cc(C(F)(F)F)n2)cc1,inactive
22,COc1ccccc1NC(=O)c1ccc(C)s1,inactive
23,COc1ccc(-n2nnc(-c3nsc(NC(=O)c4ccc(C)c(C)c4)n3)c2C)cc1Cl,inactive
24,Cc1cccc2c1-c1sc(C(=O)Nc3ccc(F)cc3F)cc1CO2,inactive

row,SMILES,Potency
1,Cc1cc(C(=O)Nc2cccc(C(F)(F)F)c2)c2c(C)nn(-c3cccc(F)c3)c2n1,inactive
2,CCS(=O)(=O)c1ncc(N(Cc2ccc(F)cc2)Cc2ccco2)c(C(=O)Nc2cc(C)ccc2C)n1,inactive
3,CC(=O)Nc1ccc(/C=N/NC(=O)c2cccs2)cc1,inactive
4,O=C(N/N=C/C=C/c1ccco1)c1cccs1,17.8 µM (active)
5,O=C(CSc1ncc(S(=O)(=O)c2ccc(Br)cc2)c(=O)[nH]1)Nc1ccc2c(c1)OCCO2,inactive
6,CCOc1cc(-c2nnc(SCC(=O)NC3CCCC3)nc2-c2ccc(OC)c(OCC)c2)ccc1OC,inactive
7,COc1cccc(Cn2c(CNS(=O)(=O)c3ccc(Cl)s3)nc3cccnc32)c1,inactive
8,CC1=NN(Cc2ccccc2)C(=O)/C1=C/c1ccc(N(C)C)cc1,inactive
9,CCCn1c2ccccc2c2cnn(CC(=O)NCCCOC(C)C)c(=O)c21,inactive
10,CCOC(=O)c1c(C)[nH]c(CCC(=O)Nc2ccc(OC)c(OC)c2)c1C,inactive
11,CN(C)c1nc(=Nc2cccc(Cl)c2)ss1,1.12 µM (active)
12,COc1cc(NC(=O)Cn2nc(-c3ccc(C)c(C)c3)ccc2=O)cc(OC)c1,inactive
13,CN(C)S(=O)(=O)c1cccc(NC(=S)NCc2ccc3c(c2)OCO3)c1,inactive
14,O=S(=O)(c1ccc2nc(NCc3ccccc3Cl)ccc2c1)N1CCCCC1,inactive
15,N#Cc1c(-c2ccc(F)cc2)cc(C2CC2)nc1SCC(=O)c1cccs1,10 µM (active)
16,CN(C)CCCn1c(-c2ccc(Cl)cc2)csc1=Nc1ccccc1,inactive
17,Cc1ccc(Nc2c(-c3ccc(N(C)C)cc3)nc3nc[nH]n23)cc1,inactive
18,COc1cccc(C(=O)NC2(C(F)(F)F)C(=O)Nc3c2c(=O)[nH]c(=O)n3-c2ccc(C)cc2)c1 (stereo not given),inactive
19,Cc1cccc(NC(=O)Cn2cc(S(=O)(=O)Cc3ccccc3Cl)c3ccccc32)c1,inactive
20,CC1CCC(N2CC(=O)N(CCC3=CCCCC3)C(c3ccc(F)cc3)C2=O)CC1 (stereo not given),inactive
21,Fc1ccc(-n2ncc3c(Nc4ccc(Oc5ccccc5)cc4)ncnc32)cc1,inactive
22,CCN1/C(=C/c2ccc3ccc(C)cc3[n+]2CC)Sc2ccccc21,1.12 µM (active)
23,O=C(CSc1oc(-c2ccco2)nc1S(=O)(=O)c1ccccc1)c1ccc(Cl)cc1,inactive
